# Experimental data reported in article PMC7862700, “An all-to-all approach to the identification of sequence-specific readers for epigenetic DNA modifications on cytosine”.
# Legend:
# Experiment in all cases: DAPPL (digital affinity profiling via proximity ligation, sequencing); 10 mM Tris-HCl pH 7.5, 50 mM NaCl, 1 mM DTT, 4% glycerol, room temperature, 30 min; GST-TFs on glutathione beads, 16-mer random dsDNA library, 0.1% formaldehyde crosslink after washing; high values mean tight binding
# FLI1 = target: T1, FLI1 (Homo sapiens, UniProt Q01543 1-452); settings: protein: recombinant; tags: N-terminal GST; dsDNA, one strand shown
# T1 sequence: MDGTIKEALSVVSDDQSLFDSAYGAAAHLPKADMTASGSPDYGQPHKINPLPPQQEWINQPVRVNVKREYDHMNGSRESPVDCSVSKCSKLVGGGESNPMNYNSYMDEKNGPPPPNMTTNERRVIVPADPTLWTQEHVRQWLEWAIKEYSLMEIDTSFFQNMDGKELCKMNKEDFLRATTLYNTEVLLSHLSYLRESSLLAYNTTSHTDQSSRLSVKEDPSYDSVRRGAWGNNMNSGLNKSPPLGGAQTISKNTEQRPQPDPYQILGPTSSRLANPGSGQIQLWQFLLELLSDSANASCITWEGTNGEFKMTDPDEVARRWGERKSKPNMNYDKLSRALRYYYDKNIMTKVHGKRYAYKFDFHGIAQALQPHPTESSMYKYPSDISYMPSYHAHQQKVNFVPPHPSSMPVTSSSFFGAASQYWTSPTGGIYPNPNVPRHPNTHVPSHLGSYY
# Method in brief: (§1)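 The binding signal reported is, for every hexamer, its read frequency for a factor over its read frequency for the tag-only sample. Reads came from pools of yeast-expressed, GST-fused human transcription factors on glutathione beads, barcoded with DNA and mixed with that sample, which were incubated with 200 nmole of a random double-stranded 16-mer DNA library in Tris/NaCl/DTT/glycerol buffer at room temperature for 30 min. After washing, the pools were crosslinked with 0.1% formaldehyde, proximity-ligated with BsaI/T4 ligase for 1 h at 37 °C, PCR-amplified and sequenced on an Illumina NextSeq500.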
# ELK1 = target: T2, ELK1 (Homo sapiens, UniProt P19419 1-428); settings: protein: recombinant; tags: N-terminal GST; dsDNA, one strand shown
# T2 sequence: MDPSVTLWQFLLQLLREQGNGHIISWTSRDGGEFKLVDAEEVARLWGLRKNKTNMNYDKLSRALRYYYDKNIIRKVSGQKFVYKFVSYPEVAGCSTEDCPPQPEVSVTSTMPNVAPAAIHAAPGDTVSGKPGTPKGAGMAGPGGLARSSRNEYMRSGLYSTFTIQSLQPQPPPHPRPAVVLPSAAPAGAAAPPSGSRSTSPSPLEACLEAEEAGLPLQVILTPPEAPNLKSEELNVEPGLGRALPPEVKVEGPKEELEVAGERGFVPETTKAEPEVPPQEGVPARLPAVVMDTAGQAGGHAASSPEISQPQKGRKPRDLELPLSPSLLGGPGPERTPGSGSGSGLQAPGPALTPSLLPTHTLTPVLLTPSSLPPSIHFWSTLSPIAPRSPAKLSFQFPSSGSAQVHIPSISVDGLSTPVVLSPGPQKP
# Method in brief: as §1
# GABPA = target: T3, GABPA (Homo sapiens, UniProt Q06546 1-454); settings: protein: recombinant; tags: N-terminal GST; dsDNA, one strand shown
# T3 sequence: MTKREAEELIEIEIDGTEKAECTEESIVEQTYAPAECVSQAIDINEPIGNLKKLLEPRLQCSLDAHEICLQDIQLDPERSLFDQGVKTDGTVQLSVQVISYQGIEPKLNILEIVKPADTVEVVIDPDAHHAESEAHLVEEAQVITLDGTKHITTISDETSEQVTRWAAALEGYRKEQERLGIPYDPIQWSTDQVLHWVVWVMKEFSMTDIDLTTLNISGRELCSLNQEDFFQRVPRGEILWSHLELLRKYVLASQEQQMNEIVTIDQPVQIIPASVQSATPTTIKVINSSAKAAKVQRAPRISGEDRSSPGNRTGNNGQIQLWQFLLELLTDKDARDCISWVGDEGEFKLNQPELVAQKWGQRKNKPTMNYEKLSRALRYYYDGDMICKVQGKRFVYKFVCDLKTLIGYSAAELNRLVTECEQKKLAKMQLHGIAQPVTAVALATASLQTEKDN
# Method in brief: as §1
# ERG = target: T4, ERG (Homo sapiens, UniProt P11308 1-479); settings: protein: recombinant; tags: N-terminal GST; dsDNA, one strand shown
# T4 sequence: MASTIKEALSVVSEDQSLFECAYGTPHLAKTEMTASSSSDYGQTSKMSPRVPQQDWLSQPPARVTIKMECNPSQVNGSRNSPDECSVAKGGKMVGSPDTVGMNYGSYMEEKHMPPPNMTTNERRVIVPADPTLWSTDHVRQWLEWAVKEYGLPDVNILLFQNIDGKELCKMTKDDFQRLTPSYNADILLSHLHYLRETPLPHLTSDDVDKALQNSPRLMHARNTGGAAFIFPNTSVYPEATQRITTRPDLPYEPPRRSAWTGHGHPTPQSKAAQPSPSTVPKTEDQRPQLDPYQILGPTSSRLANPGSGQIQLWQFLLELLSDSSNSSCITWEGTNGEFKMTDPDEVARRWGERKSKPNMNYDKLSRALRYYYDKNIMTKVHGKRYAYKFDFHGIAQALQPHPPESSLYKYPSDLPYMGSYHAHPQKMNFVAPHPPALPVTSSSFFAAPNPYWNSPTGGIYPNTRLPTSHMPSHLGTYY
# Method in brief: as §1
# ELF1 = ELF1 (Homo sapiens, UniProt P32519 1-619); settings: protein: recombinant; tags: N-terminal GST; dsDNA, one strand shown
# Method in brief: as §1
# EHF = target: T5, EHF (Homo sapiens, UniProt Q9NZC4 1-300); settings: protein: recombinant; tags: N-terminal GST; dsDNA, one strand shown
# T5 sequence: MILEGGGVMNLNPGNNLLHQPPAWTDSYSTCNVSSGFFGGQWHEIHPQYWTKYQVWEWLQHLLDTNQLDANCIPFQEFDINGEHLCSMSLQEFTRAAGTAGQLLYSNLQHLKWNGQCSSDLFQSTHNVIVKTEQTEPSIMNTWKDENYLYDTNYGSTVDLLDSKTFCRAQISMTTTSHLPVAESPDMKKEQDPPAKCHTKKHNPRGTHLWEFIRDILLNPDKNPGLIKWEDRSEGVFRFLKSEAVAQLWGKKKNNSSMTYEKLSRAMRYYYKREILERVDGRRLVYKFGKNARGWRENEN
# Method in brief: as §1
# SPI1 = SPI1 (Homo sapiens, UniProt P17947 1-270); settings: protein: recombinant; tags: N-terminal GST; dsDNA, one strand shown
# Method in brief: as §1
# SPIB = SPIB (Homo sapiens, UniProt Q01892 1-262); settings: protein: recombinant; tags: N-terminal GST; dsDNA, one strand shown
# Method in brief: as §1
# ELK3 = target: T6, ELK3 (Homo sapiens, UniProt P41970 1-407); settings: protein: recombinant; tags: N-terminal GST; dsDNA, one strand shown
# T6 sequence: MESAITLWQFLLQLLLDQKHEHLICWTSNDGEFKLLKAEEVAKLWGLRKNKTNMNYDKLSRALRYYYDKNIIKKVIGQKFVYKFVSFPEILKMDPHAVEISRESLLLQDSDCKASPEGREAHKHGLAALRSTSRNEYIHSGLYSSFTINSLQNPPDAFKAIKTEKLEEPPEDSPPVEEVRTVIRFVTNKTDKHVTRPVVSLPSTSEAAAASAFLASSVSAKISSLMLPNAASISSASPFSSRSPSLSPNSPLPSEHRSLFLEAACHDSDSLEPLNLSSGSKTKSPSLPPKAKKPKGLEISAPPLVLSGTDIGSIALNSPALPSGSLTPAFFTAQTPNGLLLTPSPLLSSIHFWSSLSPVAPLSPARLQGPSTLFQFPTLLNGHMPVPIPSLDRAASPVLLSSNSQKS
# Method in brief: as §1
# FEV = target: T7, FEV (Homo sapiens, UniProt Q99581 1-238); settings: protein: recombinant; tags: N-terminal GST; dsDNA, one strand shown
# T7 sequence: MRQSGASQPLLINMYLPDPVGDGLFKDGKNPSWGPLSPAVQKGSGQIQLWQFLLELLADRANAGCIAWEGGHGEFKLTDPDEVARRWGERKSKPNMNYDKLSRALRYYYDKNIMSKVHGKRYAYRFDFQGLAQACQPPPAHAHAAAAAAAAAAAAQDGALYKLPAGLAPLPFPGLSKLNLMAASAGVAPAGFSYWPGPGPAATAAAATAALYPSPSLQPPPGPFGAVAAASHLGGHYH
# Method in brief: as §1
# ETV5 = ETV5 (Homo sapiens, UniProt P41161 1-510); settings: protein: recombinant; tags: N-terminal GST; dsDNA, one strand shown
# Method in brief: as §1
# HSF1 = HSF1 (Homo sapiens, UniProt Q00613 1-529); settings: protein: recombinant; tags: N-terminal GST; chain copies: 3; dsDNA, one strand shown
# Method in brief: as §1
# SPIC = target: T8, SPIC (Homo sapiens, UniProt Q8N5J4 1-248); settings: protein: recombinant; tags: N-terminal GST; dsDNA, one strand shown
# T8 sequence: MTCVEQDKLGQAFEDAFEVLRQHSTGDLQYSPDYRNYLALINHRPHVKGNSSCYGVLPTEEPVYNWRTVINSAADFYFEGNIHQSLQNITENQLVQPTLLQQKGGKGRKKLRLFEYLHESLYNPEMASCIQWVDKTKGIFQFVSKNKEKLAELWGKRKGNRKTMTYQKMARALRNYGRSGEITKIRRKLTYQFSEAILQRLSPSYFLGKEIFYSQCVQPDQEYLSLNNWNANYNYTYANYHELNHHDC
# Method in brief: as §1
# ELF4 = ELF4 (Homo sapiens, UniProt Q99607 1-663); settings: protein: recombinant; tags: N-terminal GST; dsDNA, one strand shown
# Method in brief: as §1
# ELK4 = target: T9, ELK4 (Homo sapiens, UniProt P28324-2 1-405); settings: protein: recombinant; tags: N-terminal GST; dsDNA, one strand shown
# T9 sequence: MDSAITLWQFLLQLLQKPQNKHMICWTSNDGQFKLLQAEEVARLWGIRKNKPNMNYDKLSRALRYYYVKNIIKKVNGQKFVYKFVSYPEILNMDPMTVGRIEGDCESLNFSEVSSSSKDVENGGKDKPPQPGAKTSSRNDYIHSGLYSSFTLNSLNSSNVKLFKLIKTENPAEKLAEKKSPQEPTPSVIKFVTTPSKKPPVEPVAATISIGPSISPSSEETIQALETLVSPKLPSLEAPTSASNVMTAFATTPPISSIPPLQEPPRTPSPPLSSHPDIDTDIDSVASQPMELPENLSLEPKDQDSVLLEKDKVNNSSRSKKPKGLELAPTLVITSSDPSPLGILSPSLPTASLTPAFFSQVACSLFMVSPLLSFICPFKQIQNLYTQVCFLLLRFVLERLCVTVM
# Method in brief: as §1
# ETV2 = target: T10, ETV2 (Homo sapiens, UniProt O00321 1-342); settings: protein: recombinant; tags: N-terminal GST; dsDNA, one strand shown
# T10 sequence: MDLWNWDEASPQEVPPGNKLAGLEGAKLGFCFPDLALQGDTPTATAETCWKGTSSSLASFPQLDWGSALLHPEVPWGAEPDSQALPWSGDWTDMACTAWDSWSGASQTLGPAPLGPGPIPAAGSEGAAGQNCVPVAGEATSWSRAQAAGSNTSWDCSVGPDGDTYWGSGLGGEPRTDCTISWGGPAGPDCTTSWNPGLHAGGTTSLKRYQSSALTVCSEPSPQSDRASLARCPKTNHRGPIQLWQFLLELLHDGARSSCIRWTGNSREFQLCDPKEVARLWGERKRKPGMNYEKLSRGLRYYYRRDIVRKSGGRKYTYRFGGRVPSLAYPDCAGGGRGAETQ
# Method in brief: as §1
# ELF3 = target: T11, ELF3 (Homo sapiens, UniProt P78545 1-371); settings: protein: recombinant; tags: N-terminal GST; dsDNA, one strand shown
# T11 sequence: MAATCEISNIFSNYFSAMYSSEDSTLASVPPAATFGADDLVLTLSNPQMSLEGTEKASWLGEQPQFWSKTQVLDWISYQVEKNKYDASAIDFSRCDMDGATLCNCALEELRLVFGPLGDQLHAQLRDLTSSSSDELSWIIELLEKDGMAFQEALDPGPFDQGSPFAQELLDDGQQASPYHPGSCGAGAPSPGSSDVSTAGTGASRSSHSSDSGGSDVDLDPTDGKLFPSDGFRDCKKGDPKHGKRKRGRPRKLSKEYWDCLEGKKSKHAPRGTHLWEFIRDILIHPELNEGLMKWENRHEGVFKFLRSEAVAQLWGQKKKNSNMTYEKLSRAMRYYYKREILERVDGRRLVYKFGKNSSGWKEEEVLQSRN
# Method in brief: as §1
# ETV1 = ETV1 (Homo sapiens, UniProt P50549 1-477); settings: protein: recombinant; tags: N-terminal GST; dsDNA, one strand shown
# Method in brief: as §1
# Chain of SPIB (Q01892 whole entry): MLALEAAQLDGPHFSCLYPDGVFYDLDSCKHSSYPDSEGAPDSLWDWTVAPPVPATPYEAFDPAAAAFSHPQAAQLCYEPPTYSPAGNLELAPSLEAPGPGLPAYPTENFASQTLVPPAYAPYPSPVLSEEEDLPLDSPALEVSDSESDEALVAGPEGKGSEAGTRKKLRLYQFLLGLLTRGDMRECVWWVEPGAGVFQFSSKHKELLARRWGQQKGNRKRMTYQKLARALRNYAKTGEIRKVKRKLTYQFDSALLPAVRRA
# Chain of ELF1 (P32519 whole entry): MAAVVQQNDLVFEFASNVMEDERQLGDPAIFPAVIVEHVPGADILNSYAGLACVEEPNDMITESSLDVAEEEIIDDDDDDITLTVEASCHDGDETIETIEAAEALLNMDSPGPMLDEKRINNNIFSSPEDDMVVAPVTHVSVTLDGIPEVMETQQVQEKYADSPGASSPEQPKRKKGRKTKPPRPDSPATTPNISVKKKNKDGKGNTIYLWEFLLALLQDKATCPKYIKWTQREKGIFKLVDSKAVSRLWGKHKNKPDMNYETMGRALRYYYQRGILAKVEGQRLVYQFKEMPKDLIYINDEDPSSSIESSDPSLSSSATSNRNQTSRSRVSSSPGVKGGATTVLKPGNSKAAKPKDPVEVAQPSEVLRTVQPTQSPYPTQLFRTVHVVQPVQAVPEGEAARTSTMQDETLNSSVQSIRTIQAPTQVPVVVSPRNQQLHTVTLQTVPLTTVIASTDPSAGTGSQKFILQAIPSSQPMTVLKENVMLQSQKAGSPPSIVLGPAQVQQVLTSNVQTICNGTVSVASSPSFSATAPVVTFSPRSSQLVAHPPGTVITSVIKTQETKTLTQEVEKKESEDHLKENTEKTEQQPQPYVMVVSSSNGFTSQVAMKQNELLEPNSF
# Chain of ETV5 (P41161 whole entry): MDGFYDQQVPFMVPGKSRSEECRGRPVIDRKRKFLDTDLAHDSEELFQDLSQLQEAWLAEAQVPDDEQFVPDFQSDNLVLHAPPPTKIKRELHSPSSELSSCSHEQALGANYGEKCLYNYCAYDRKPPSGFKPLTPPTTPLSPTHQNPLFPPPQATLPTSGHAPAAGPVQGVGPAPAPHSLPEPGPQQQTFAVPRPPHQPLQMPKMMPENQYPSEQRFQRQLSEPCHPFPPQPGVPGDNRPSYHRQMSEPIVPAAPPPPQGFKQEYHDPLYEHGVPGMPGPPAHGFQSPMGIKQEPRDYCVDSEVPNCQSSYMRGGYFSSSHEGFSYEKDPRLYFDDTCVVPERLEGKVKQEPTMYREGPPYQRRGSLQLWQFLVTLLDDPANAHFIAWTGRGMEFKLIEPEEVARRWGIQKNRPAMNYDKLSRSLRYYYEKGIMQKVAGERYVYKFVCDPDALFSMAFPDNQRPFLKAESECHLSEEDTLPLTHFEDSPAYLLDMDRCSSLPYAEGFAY
# Chain of HSF1 (Q00613 whole entry): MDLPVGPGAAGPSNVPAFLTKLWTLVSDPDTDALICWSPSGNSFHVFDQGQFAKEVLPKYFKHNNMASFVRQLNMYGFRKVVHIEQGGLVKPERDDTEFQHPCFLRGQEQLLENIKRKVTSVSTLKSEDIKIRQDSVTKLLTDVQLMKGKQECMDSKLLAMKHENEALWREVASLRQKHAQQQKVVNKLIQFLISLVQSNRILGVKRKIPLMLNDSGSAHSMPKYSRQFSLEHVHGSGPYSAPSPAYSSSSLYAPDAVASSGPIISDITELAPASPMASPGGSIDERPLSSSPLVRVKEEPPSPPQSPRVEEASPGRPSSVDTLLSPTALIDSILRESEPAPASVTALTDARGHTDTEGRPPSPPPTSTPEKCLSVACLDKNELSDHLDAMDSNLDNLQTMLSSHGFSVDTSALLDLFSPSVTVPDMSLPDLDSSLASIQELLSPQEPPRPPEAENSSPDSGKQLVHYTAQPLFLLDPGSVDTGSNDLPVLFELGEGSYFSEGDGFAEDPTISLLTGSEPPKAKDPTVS
# Chain of ELF4 (Q99607 whole entry): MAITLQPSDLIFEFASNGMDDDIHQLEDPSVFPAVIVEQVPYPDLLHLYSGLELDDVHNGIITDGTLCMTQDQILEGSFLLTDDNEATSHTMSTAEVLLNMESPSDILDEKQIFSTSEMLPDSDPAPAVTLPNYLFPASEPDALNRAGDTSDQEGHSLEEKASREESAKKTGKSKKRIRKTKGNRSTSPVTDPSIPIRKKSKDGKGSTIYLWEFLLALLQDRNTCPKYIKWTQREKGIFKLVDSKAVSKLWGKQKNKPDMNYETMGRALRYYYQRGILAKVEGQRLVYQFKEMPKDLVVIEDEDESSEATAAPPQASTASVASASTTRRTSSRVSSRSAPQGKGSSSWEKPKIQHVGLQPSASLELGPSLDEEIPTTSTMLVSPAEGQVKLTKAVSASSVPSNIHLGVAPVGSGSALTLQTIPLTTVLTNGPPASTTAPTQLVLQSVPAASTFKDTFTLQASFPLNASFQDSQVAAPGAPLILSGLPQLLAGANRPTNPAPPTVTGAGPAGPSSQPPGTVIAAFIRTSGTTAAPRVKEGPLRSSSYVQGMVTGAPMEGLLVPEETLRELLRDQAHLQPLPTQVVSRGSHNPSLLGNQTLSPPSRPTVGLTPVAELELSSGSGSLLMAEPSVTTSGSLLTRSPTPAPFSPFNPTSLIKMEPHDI
# Chain of ETV1 (P50549 whole entry): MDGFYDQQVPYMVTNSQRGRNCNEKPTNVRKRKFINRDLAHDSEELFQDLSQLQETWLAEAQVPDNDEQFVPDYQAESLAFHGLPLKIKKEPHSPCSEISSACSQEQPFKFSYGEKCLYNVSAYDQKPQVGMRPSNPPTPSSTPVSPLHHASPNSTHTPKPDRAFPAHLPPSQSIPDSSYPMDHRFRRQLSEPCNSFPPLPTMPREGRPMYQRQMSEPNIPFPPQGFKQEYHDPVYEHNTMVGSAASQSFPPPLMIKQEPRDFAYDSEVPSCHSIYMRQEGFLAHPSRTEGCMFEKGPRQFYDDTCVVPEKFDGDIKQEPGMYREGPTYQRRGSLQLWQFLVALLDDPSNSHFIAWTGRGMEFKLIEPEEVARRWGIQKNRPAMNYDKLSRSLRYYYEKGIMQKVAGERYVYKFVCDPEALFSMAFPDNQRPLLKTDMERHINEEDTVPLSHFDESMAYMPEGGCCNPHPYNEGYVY
sequence,measurement,setting,value
ACCATC,binding signal,FLI1,"1.18 fold enrichment (6-mer frequency, TF over GST control)"
same,binding signal,ELK1,"1.14 fold enrichment (6-mer frequency, TF over GST control)"
same,binding signal,GABPA,"1.19 fold enrichment (6-mer frequency, TF over GST control)"
same,binding signal,ERG,"1.1 fold enrichment (6-mer frequency, TF over GST control)"
same,binding signal,ELF1,"1.21 fold enrichment (6-mer frequency, TF over GST control)"
same,binding signal,EHF,"1.12 fold enrichment (6-mer frequency, TF over GST control)"
same,binding signal,SPI1,"1.15 fold enrichment (6-mer frequency, TF over GST control)"
same,binding signal,SPIB,"1.07 fold enrichment (6-mer frequency, TF over GST control)"
same,binding signal,ELK3,"1.24 fold enrichment (6-mer frequency, TF over GST control)"
same,binding signal,FEV,"1.13 fold enrichment (6-mer frequency, TF over GST control)"
same,binding signal,ETV5,"1.11 fold enrichment (6-mer frequency, TF over GST control)"
same,binding signal,HSF1,"1.14 fold enrichment (6-mer frequency, TF over GST control)"
same,binding signal,SPIC,"1.02 fold enrichment (6-mer frequency, TF over GST control)"
same,binding signal,ELF4,"1.12 fold enrichment (6-mer frequency, TF over GST control)"
same,binding signal,ELK4,"1.13 fold enrichment (6-mer frequency, TF over GST control)"
same,binding signal,ETV2,"1.06 fold enrichment (6-mer frequency, TF over GST control)"
same,binding signal,ELF3,"1.19 fold enrichment (6-mer frequency, TF over GST control)"
same,binding signal,ETV1,"1.03 fold enrichment (6-mer frequency, TF over GST control)"
